Assay outcomes as filed in PubChem.
Neddylation inh = inhibitors of human cullin neddylation; TR-FRET cullin neddylation, biochemical; calls only at 25 µM; actives 0.58% (n = 360,000); AID 651699; in the data active = inhibition above about 36%
proKLK7 act = proKLK7 (human) activation, primary screen; actives 0.9% (n = 370,000); AID 652039; purified proKLK7, EDANS-DABCYL substrate fluorescence; 100% is mature enzyme control, 0% vehicle; P49862; activation, % at 7 µM;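 active = activation above the mean of all tested compounds plus 3 SD, computed per campaign excluding outliers beyond control limits, cut at about 13% in these data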
LEDGF integ inh = blocks HIV-1 LEDGF/p75-dependent DNA integration; TR-FRET IN-LEDGF/p75 DNA integration, Eu/Cy5; inhibition, % at 3.7 µM; actives 0.64% (n = 370,000); AID 743269;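 active = inhibition above the screen-wide mean plus 3 SD, cut at about 13% in these data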;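 note: signal is the Cy5 over europium emission ratio at 671 and 618 nm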
UHRF1 binding = human UHRF1 methylated DNA binding inhibitors; Q96T88; inhibition, % at 4.4 µM; AID 687016; actives 0.75% (n = 370,000); UHRF1 binding to methylated oligo, TR-FRET; in the data active = inhibition above about 21%;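 note: UHRF1 SRA domain binding a hemimethylated CpG hairpin DNA probe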
Target sequence (Q96T88 whole entry, looked up, the tested form may be a part): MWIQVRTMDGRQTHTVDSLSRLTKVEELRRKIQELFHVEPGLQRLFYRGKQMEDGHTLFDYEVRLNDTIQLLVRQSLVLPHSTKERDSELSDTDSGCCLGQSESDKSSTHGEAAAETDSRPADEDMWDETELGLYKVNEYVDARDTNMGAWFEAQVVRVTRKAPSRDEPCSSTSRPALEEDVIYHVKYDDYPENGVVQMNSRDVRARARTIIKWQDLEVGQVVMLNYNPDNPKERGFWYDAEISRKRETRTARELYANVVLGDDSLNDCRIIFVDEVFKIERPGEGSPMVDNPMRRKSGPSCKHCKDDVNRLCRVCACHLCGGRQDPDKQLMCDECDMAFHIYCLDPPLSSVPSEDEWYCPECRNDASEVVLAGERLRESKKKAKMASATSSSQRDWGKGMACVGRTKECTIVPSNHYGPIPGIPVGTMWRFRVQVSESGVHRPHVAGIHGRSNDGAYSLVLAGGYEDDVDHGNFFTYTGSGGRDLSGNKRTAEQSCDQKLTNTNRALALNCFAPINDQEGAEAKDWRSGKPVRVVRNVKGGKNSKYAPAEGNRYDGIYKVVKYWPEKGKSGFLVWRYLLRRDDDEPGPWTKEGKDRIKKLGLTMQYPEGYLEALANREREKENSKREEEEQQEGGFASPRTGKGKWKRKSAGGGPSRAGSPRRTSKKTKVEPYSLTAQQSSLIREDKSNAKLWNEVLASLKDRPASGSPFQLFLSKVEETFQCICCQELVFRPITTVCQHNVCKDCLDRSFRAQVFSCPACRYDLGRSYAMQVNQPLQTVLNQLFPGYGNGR
MBD2 inh = MBD2-methylated oligo binding inhibition; actives 0.31% (n = 370,000); inhibition, % at 4.4 µM; Q9UBB5; AID 686964; TR-FRET, MBD2 binding to methylated oligonucleotide; in the data active = inhibition above about 13%
Rin1-Abl PPI inh = inhibitors of human Rin1-Abl protein interaction; actives 0.4% (n = 360,000); P00519+Q13671; TR-FRET Rin1/Abl binding, biochemical; inhibition, % at 7.35 µM; in the data active = inhibition above about 5%, passing the limit was not always enough
proKLK7 act conf = proKLK7 activation, confirmation. shares compounds with proKLK7 act. purified proKLK7, EDANS-DABCYL substrate fluorescence; scaled: vehicle 0, mature enzyme 100. AID 686949. activation, % at 7 µM. actives 68% (n = 3,200);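 active = activation, as change over the incubation, above the mean of all tested compounds plus 3 SD, cut at about 13% in these data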
EDANS interfere = counter-screen for kallikrein-7 activators: EDANS-DABCYL optical interference; shares compounds with proKLK7 act; EDANS-DABCYL substrate fluorescence interference, no enzyme, 4 h; solvent 0%, active enzyme control 100%; activation, % at 7 µM; actives 80% (n = 3,200);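 active = activation above the all-compound mean plus 3 SD, ignoring values outside control-based bounds, cut at about 4.8% in these data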;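 note: value is the 4 h activation minus the activation read at time zero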
Large screens that a line does not name were inactive (follow-up assays come after a bar, where shown). An excerpt weighted towards active compounds, which were near 3.1% of everything screened.

Cc1ccc(C)n1-c1nccc(-c2cccs2)n1	proKLK7 act 52 (not shown: Neddylation inh) | proKLK7 act conf 111 | EDANS interfere 136
CCCCN(C(=S)NC(=O)c1cc(OC)c(OC)c(OC)c1)c1c(N)n(Cc2ccccc2)c(=O)[nH]c1=O	none
COc1cc2cc(C(c3nnnn3C(C)(C)C)N3CCc4ccccc4C3)c(=O)[nH]c2cc1OC (configuration not stated)	proKLK7 act 25 | proKLK7 act conf inactive | EDANS interfere inactive
COc1ccc2[nH]c3c(=S)nc[nH]c3c2c1	proKLK7 act 21 | proKLK7 act conf inactive | EDANS interfere inactive
COc1cccc(Nc2nc3cc(OC)ccc3cc2C#N)c1	proKLK7 act 29.4 | proKLK7 act conf 56.0 | EDANS interfere 60.5
COCCCn1c(=N)c(C(=O)NC2CCCCC2)cc2c(=O)n3ccccc3nc21	proKLK7 act 150 (not shown: Neddylation inh) | proKLK7 act conf inactive | EDANS interfere inactive
COc1ccc(OC)c(C=Nc2ccccc2-c2nc3ccccc3[nH]2)c1	proKLK7 act 31 (not shown: Neddylation inh) | proKLK7 act conf inactive | EDANS interfere inactive
CCOC(=O)c1cc2ccc(OC(=O)c3ccco3)cc2oc1=O	proKLK7 act 101 | proKLK7 act conf 668 | EDANS interfere 659
COc1cc(-c2nc(CN3CCCCC3CCNC(C)=O)c(C)o2)ccc1F (configuration not stated)	none
COc1ccc(C2=Nc3ccccc3C2(O)CCN2C(=O)c3ccccc3C2=O)cc1 (configuration not stated)	proKLK7 act 16 | proKLK7 act conf 22 | EDANS interfere 22
CCN1C(=O)c2cccc3c(S(=O)(=O)NCC4CCCO4)ccc1c23 (configuration not stated)	proKLK7 act 57 (not shown: Neddylation inh) | proKLK7 act conf 71 | EDANS interfere 66
Fc1ccc(-c2ccc3c(c2)C2CC3CCN2)cc1 (configuration not stated)	none
O=C(NCCc1ccc(F)cc1)c1ccc(NS(=O)(=O)c2ccc3[nH]c(=O)[nH]c3c2)cc1	none
O=C(/C=C/c1cccc(Cl)c1Cl)OCC(=O)N1CCOCC1	none
O=C(c1cc(-c2ccc(F)cc2)nc2ccccc12)N1CCC1	none
CC1(C)Cc2c(C#N)c(NCCN3CCOCC3)nc(-c3ccco3)c2CO1	none
COc1cc(/C=C2\SC(c3ccc(C)cc3)=NC2=O)cc(OC)c1O	none
O=c1c2cc(N3CCOCC3)ccc2[nH]c(=S)n1CCCN1CCCCCC1	proKLK7 act 104 (not shown: Neddylation inh) | proKLK7 act conf 44 | EDANS interfere 41
COCCNC(=O)/C(C#N)=C/c1c(N2CCN(C)CC2)nc2c(C)cccn2c1=O	none (not shown: Neddylation inh)
CCCCNC(=O)C[C@@H]1C(=O)N(Cc2ccc(OC)cc2)C2=CCN(C(=O)OC(C)(C)C)C[C@]21C(=O)OCC	none (no result: Neddylation inh, Rin1-Abl PPI inh)
O=C1/C(=C/c2ccc(O)c(O)c2)Oc2cc(O)ccc21	proKLK7 act 45 | proKLK7 act conf 109 | EDANS interfere 118
COc1ccc2oc3ccccc3c(=O)c2c1	proKLK7 act 25 (not shown: Neddylation inh) | proKLK7 act conf 70 | EDANS interfere 62
Cc1c(NC(=O)C(C)OC(=O)c2ccc(NC(=O)CC#N)cc2)c(=O)n(-c2ccccc2)n1C (configuration not stated)	none
CC[C@]12c3[nH]c4cc(-c5ccco5)ccc4c3CCN1C(=O)[C@@H](CC(=O)NCCCN(C)C)C[C@@H]2C(=O)N1CCN(C(=O)C2CC2)CC1	proKLK7 act 64 (not shown: Neddylation inh) | proKLK7 act conf 52 | EDANS interfere 66
Cc1ccc(Cn2c(=S)[nH]c3ccc(N4CCOCC4)cc3c2=O)o1	proKLK7 act 45 (not shown: Neddylation inh) | proKLK7 act conf 101 | EDANS interfere 105
COc1ccc(C2=Cc3ccc(OC(C)=O)cc3OC2)cc1	proKLK7 act 24.5 | proKLK7 act conf 13.6 | EDANS interfere 11.1
Oc1ccc(C=Nc2ccccc2-c2nc3ccccc3[nH]2)c(O)c1	proKLK7 act 38 (not shown: Neddylation inh) | proKLK7 act conf inactive | EDANS interfere inactive
O=C(C1CCCN1S(=O)(=O)c1ccc([N+](=O)[O-])cc1)N1CCN(c2ccccc2)CC1 (configuration not stated)	none (no result: Neddylation inh, Rin1-Abl PPI inh)
Cc1cccc(NC(=O)CCNC(=O)c2ccc(Br)cc2)c1C	none
Cc1ccsc1/C=C1\Oc2cc(O)ccc2C1=O	proKLK7 act 15 | proKLK7 act conf 21 | EDANS interfere 24
O=c1c2ccccc2nc(-c2ccccc2)n1/N=C/c1ccc([N+](=O)[O-])cc1	none
c1ccc(NC2=Nc3cccc4cccc2c34)cc1	none
O=c1[nH]c2ccccc2nc1-c1cccs1	proKLK7 act 32 (not shown: Neddylation inh) | proKLK7 act conf 32 | EDANS interfere 43
Cc1ccc(C)n1-c1nccc(-c2ccco2)n1	proKLK7 act 81 (not shown: Neddylation inh) | proKLK7 act conf 113 | EDANS interfere 127
C[C@H]1[C@@H](OC(=O)NCc2cccs2)CC[C@@]23CCCN2C(=O)CCC[C@@H]13	none (no result: Neddylation inh, proKLK7 act, Rin1-Abl PPI inh)
N#CC1=C(N)Oc2cc(O)c(Cl)cc2C1c1ccccc1F (configuration not stated)	proKLK7 act 16 (not shown: Neddylation inh) | proKLK7 act conf inactive | EDANS interfere inactive
CNc1nc(-c2ccccc2)cc(C)c1S(C)(=O)=O	proKLK7 act 20 (not shown: Neddylation inh) | proKLK7 act conf inactive | EDANS interfere inactive
CCOC(=O)N1CCN(C(=O)COC(=O)c2ccccc2NCCO)CC1	proKLK7 act 24.9 (not shown: Neddylation inh) | proKLK7 act conf 27.8 | EDANS interfere 38.1
COCCCn1c(CCC(=O)O)ccc1-c1cccs1	proKLK7 act 13 (not shown: Neddylation inh) | proKLK7 act conf inactive | EDANS interfere 8.7
CCSc1nnc(SCC(=O)c2c(N)n(C)c(=O)n(C)c2=O)s1	none
Cc1ccc2nc(-c3ccc(NC(=O)CSc4nnc(Cc5cccs5)n4C)cc3)sc2c1	proKLK7 act 149 (no result: Neddylation inh, Rin1-Abl PPI inh) | proKLK7 act conf 157 | EDANS interfere 86
COc1ccc(Cc2nnc(NC(C)=O)s2)cc1	none
CCCCNC(=O)c1cc2c(=O)n3cccc(C)c3nc2n(Cc2ccncc2)c1=N	proKLK7 act 44.5 (not shown: Neddylation inh) | proKLK7 act conf inactive | EDANS interfere inactive
Cn1c(-c2c(N)n(-c3ccccc3)c3nc4ccccc4nc23)nc2ccccc21	none (not shown: Neddylation inh)
Oc1ccc(C2=NNC(c3ccc(O)cc3)=NN2)cc1	none
CCCCCCc1nc(C(N)=O)c2[nH]c(=O)n(-c3ccccc3F)c2n1	none (no result: proKLK7 act, LEDGF integ inh, UHRF1 binding, MBD2 inh)
